Structures are written as SMILES. Several values for one entry are separate records, joined by “and”; a condition that tells them apart may be missing. Equal entries are not always repeated. The whole screen tested about 83,000 compounds, of which about 780 (0.94%) were called active.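 How the source made its calls: active means mean inhibition of at least 50% with a set share of replicates also reaching that level; inconclusive means no clear call, values can overlap the other calls; inactive means the rest.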 For the sample, actives were picked, then their nearest neighbours and some compounds at random. A structure can be active in one record and inactive in another.

The nature of this test: CD40 pathway blockade in BL2 B cells – cell-based, luciferase reporter, single point, primary screen (AID 1053188).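 Further: 0% = neutral control wells and 100% = IKK inhibitor VII at 50 µM.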 Particulars: BL2 NF-kB luciferase reporter, CD40L-induced, 4 h, stronger effect = higher value; at 10 µM unless noted.
Regarding `CC[C@H]1CN2CCc3cc(OC)c(OC)cc3[C@@H]2C[C@@H]1C[C@H]1NCCc2cc(OC)c(OC)cc21`, the inhibition was 89.6% (active).

For the compound `CCC(=O)N1CC2(CCN(Cc3ccc(Cl)cc3)CC2)c2c(n(C)c3cc(OC)ccc23)[C@@H]1CO`, the inhibition was 4.53% [at 25 µM] (inactive). With `COc1ccc(C(=O)COC(=O)c2nn(C)c(=O)c3ccccc23)c(OC)c1` the figure was 4.47% (inactive). With `O=C(CSc1nnc(-c2ccc([N+](=O)[O-])cc2)o1)Nc1ccccn1` the figure was -47.6% (inactive).

For `CN(C)CCCN(C(=O)c1ccc(S(=O)(=O)N2CCCCCC2)cc1)c1nc2cc3c(cc2s1)OCCO3`, the inhibition is -0.778% (inactive). In the case of `Cc1cc(C(=O)OC(C)C(=O)NC2CCCCC2C)c(C)o1` (centres undefined), the inhibition is 16.2% (inactive). With `CC1Cc2ccccc2N1S(=O)(=O)c1cccc(C(=O)NCC(c2ccco2)N2CCCC2)c1` (centres undefined) the figure was 8.41% (inactive); with `O=C(NC(=O)c1ccccc1)NC(=O)c1ccccc1`, -13.8% (inactive). Under `O=C(NCCCN1CCCC1=O)c1ccc(S(=O)(=O)Nc2ccccc2)cc1` stands 4.15% (inactive); under `O=C(Nc1cccc(C(F)(F)F)c1)c1cnccn1`, -0.813% (inactive); under `CCc1noc(C)c1C(=O)N1CCN(S(=O)(=O)c2cccc(C(F)(F)F)c2)CC1`, 1.62% (inactive).

As for `CC(=O)c1c(C)[nH]c(C(=O)OCC(=O)Nc2c(C)n(C)n(-c3ccccc3)c2=O)c1C`, the inhibition was 6.04% (inactive). With `Cc1cnc(NC(=O)c2ccccn2)s1` the figure was 48.8% (active); with `O=C(COC(=O)c1ccc(Oc2ccccc2)cc1)Nc1nnc(-c2ccccc2)o1`, -10.4% (inactive). Under `CC(C)(C)NC(=O)NC(=O)COC(=O)Cc1ccc(Cl)cc1Cl` stands 15.3% (inactive).

Turning to `CCN(Cc1ccccc1)S(=O)(=O)c1cc2c3c(c1)CCN3C(=O)CC2`, the inhibition is 12.8% (inactive). With `Cc1cc([N+](=O)[O-])nn1CC(=O)Nc1ccc(Cc2ccncc2)cc1` the figure was -4.38% (inactive). With `COc1ccc(CCNC(=O)CN(c2ccccc2)S(=O)(=O)c2ccccc2)cc1` the figure was 11.3% (inactive); with `NC(=O)COC(=O)c1sc2cc(F)ccc2c1Cl`, -6.93% (inactive); with `Cc1ccnc(Nc2nc3ccccc3s2)n1`, -62.3% (inactive). With `Cc1ccc(S(=O)(=O)Nc2ccc3c(c2)C(=O)N([C@@H](C)CO)C[C@@H](C)[C@H](CN(C)C(=O)Nc2cccc4ccccc24)OCCCC[C@H](C)O3)cc1` the figure was 9.18% (inactive); with `Cc1ccc(S(=O)(=O)NCCC(=O)NNC(=O)C2COc3ccccc3O2)cc1` (centres undefined), -6.13% (inactive). `O=C(COC(=O)c1ccc2c(c1)OCCO2)NCc1ccccc1Cl`: the inhibition was -15% (inactive). Under `CN1CCC(N(C)C(=O)c2ccc(Cl)c(S(=O)(=O)Nc3ccc(Cl)cc3)c2)CC1` stands -2.41% (inactive). Under `COc1cc(C(=O)CCc2ccc3c(c2)OCO3)cc(OC)c1OC` stands 1.79% (inactive); under `Cc1cc(C)c2nc(N3CCC(C(=O)NCCN4CCOCC4)CC3)sc2c1`, -16.5% (inactive). With `Cc1ccc(S(=O)(=O)N(C)CC(=O)NCCc2c[nH]c3ccccc23)cc1` the figure was 12.5% (inactive); with `NC(N)=N/N=C/c1ccc(OCc2ccc(Cl)cc2Cl)cc1`, 83.8% (active); with `Cn1cnc(S(=O)(=O)N2C[C@@H]3N[C@H](C2)C3c2ccc(/C=C/c3ccccc3)cc2)c1` (some centres undefined), -5.55% (inactive) and 3.57% (inactive). Take `C/C=C/c1cnc2c(c1)C(=O)N([C@@H](C)CO)C[C@@H](C)[C@@H](CN(C)C(=O)C1CCOCC1)O2`: the inhibition is -23% [at 25 µM] (inactive). Take `Cc1ccsc1C(=O)OCC(=O)c1cc2ccccc2o1`: the inhibition is -95.3% (inactive). As for `CC(=O)Nc1cccc(C(=O)OCC(=O)c2ccc3c(c2)OCO3)c1`, the inhibition is 90.8% (active). Under `COc1cc(OC)cc(C(=O)N[C@H](C(=O)NNC(=O)c2ccc(Br)cc2)C(C)C)c1` stands -11.4% (inactive); under `O=C(Nc1ccc(N2CCCCC2)cc1)c1cc(S(=O)(=O)N2CCOCC2)ccc1F`, -16.8% (inactive); under `C=C(C)C[C@H]1CCn2cc(nn2)COCCNC1=O`, 4.24% [at 25 µM] (inactive). With `COc1cccc(CNCCc2c[nH]c3ccccc23)c1OCc1ccccc1F` the figure was 70.6% (active); with `COc1ccccc1C(=O)NC(CCSC)C(=O)N1CCN(C(C)=O)CC1` (centres undefined), 7.42% (inactive).

Regarding `COc1ccc2c(c1)c(=Cc1ccc(N(C)C)cc1)c1cc(-c3ccccc3)[n+](C)n12`, the inhibition was 104% (active). Turning to `O=C(Oc1ccc(-c2nc(-c3ccccn3)no2)cc1)c1ccccc1`, the inhibition was 49.6% (active). As for `C/C=C/c1ccc(C2[C@H]3CNC[C@@H]2N3Cc2cccc(F)c2)cc1` (some centres undefined), the inhibition is 0.374% (inactive) and -2.51% (inactive). With `Cn1cnc(S(=O)(=O)N2C[C@@H]3N[C@H](C2)C3c2ccc(-c3ccccc3F)cc2)c1` (some centres undefined) the figure was 52.9% [at 25 µM] (active) and 10.8% [at 25 µM] (inactive); with `CS(=O)(=O)N1[C@@H](C#N)[C@H](c2ccc(C#CC3CCCCC3)cc2)[C@@H]1CO`, -1.7% (inactive); with `C[C@H]1CN([C@@H](C)CO)C(=O)c2cc(C#CC3(O)CCCC3)cnc2O[C@@H]1CN(C)C(=O)Cc1ccccc1`, -19.3% [at 25 µM] (inactive). On to `O=C(Nc1ncccc1O)c1ccc(S(=O)(=O)N2CCCC2)cc1`, for which the inhibition is -13.1% (inactive). With `O=C(Nc1ccc(Cl)cc1)Nc1nnc(/C=C/c2ccccc2)s1` the figure was -0.929% (inactive); with `CC(C)C[C@H](NC(=O)Nc1cccc(C(F)(F)F)c1)C(=O)O`, 17.4% (inactive); with `CCn1cc(-c2cc(C(=O)O)on2)c(C)n1`, 8.77% (inactive). Take `Fc1ccccc1COc1ccccc1CNCc1ccncc1`: the inhibition is 0.766% (inactive). Under `CN(CCOc1ccccc1)C(=O)c1cc(-c2ccco2)nc2ccccc12` stands 9.58% (inactive); under `CCC1CCC2(CC1)NC(=O)N(CC(=O)Nc1ccc(OC)cc1)C2=O` (centres undefined), -0.377% (inactive). Regarding `COc1ccc(C#Cc2ccc([C@@H]3[C@@H](CO)N4CCCCN(C(=O)c5ccncc5)C[C@@H]34)cc2)cc1`, the inhibition is -18.8% [at 25 µM] (inactive). For the compound `Cc1ccsc1C(=O)OCC(=O)c1cc(C)n(CC2CCCO2)c1C` (centres undefined), the inhibition was 94% (active). With `c1ccc(CNCc2ccc(CNCc3ccccc3)cc2)cc1` the figure was -8.05% (inactive); with `COc1ccc(C(=O)Nc2cc(C)ccc2NC(=O)COc2ccccc2)cc1`, -29.7% (inactive); with `CC(C)NC(=O)N(C)C[C@H]1OCc2ccccc2-c2c(n(C)c3ccccc23)C(=O)N([C@H](C)CO)C[C@@H]1C`, -3.58% (inactive). As to `COc1ccc(CNC(=O)CN2CCC(n3nnc4cc(F)ccc43)CC2)cc1`, the inhibition is -0.322% (inactive). Turning to `COC(=O)Cc1c(-c2[nH]c3ccccc3c2CC(=O)OC)[nH]c2ccccc12`, the inhibition is -13.2% (inactive).

`O=C(Nc1ccccn1)C1CCN(S(=O)(=O)c2ccc3c(c2)OCCO3)CC1`: the inhibition is -48.7% (inactive).

Take `O=C(NCC1CCCO1)c1ccc(S(=O)(=O)Nc2ccc(F)cc2)cc1` (centres undefined): the inhibition was 7.17% (inactive).

Turning to `CN(Cc1cccc2ncccc12)C(=O)CC1C(=O)NCCN1Cc1ccc(F)cc1` (centres undefined), the inhibition is -2.82% (inactive). Under `CCOC(=O)COc1nc(C)cc(C(F)(F)F)c1C#N` stands 7.91% (inactive); under `Cc1noc(C)c1S(=O)(=O)Nc1ccc2c(c1)C(=O)N([C@@H](C)CO)C[C@@H](C)[C@H](CN(C)C(=O)Nc1cccc3ccccc13)OCCCC[C@H](C)O2`, 8.4% [at 25 µM] (inactive). Under `O=C(COC(=O)c1ccccc1)c1ccc2c(c1)OCCO2` stands 101% (active). With `CCCN(CC(=O)Nc1ccccc1C)C(=O)c1ccc(OCC(=O)N2CCOCC2)c(OCC)c1` the figure was 23.3% (active).

Turning to `Cc1ccc2cccc([N+](=O)[O-])c2n1`, the inhibition was -0.702% (inactive).

Consider `O=C1C(Cl)=C(Oc2ccccc2)C(=O)c2ccccc21`, for which the inhibition is 100% (active). In the case of `COc1ccc(NS(=O)(=O)c2ccc(N3CCOCC3)c(NC(=O)/C=C/C(=O)O)c2)cc1`, the inhibition was 2.43% (inactive). Under `C/C=C/c1cccc(-c2nc(C(=O)NCCN3CCCC3)cc3c2[C@@H](CCO)N([S@](=O)C(C)(C)C)C3)c1` stands -2.95% (inactive); under `Cc1ccc(S(=O)(=O)c2ccc(Oc3ccccc3)cc2)cc1`, 1.57% (inactive). On to `COc1ccc(C#Cc2ccc([C@H]3[C@@H](CO)N4CCCCN(S(=O)(=O)c5cn(C)cn5)C[C@H]34)cc2)cc1`, for which the inhibition was 66.3% [at 25 µM] (active). For the compound `CN(Cc1ccc2nsnc2c1)Cc1nc(Cc2cccc(F)c2)no1`, the inhibition was 3.82% (inactive). With `Cc1nnc(CN(C)Cc2cn[nH]c2-c2ccc(-c3ccccc3)cc2)o1` the figure was -39% (inactive); with `CCOc1cc(C(=O)N(Cc2ccccc2)c2ccc(C)cc2)ccc1OCC(=O)N1CCOCC1`, -0.92% (inactive). Under `COc1ccc(S(=O)(=O)N2CCOCC2)cc1NC(=O)CSc1cc(C)ccc1C` stands 2.01% (inactive).

These data come from PubChem BioAssay AID1053188 (Broad Institute, 2014).
